# Results: PubChem BioAssay AID434927 (Sanford-Burnham Center for Chemical Genomics, 2010)
# Activity calls are given as the source filed them.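 The calls were made as follows: active = inhibition above about 23% in any of six single-dose repeats (limit read from the data); inactive = the rest.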
# Target: Intestinal-type alkaline phosphatase (Homo sapiens) (UniProt P09923)
# Assay: suppression of intestinal alkaline phosphatase activity – biochemical, luminescence, single concentration, uHTS hits, confirmation (AID 434927);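 also: plate controls were DMSO wells with enzyme for no effect and wells lacking enzyme for full effect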
# Conditions: purified human IAP, CDP-Star luminescence, 30 min; at 8.3 µM; active compounds read high
# Chain of Intestinal-type alkaline phosphatase (Homo sapiens) (P09923 whole entry, looked up): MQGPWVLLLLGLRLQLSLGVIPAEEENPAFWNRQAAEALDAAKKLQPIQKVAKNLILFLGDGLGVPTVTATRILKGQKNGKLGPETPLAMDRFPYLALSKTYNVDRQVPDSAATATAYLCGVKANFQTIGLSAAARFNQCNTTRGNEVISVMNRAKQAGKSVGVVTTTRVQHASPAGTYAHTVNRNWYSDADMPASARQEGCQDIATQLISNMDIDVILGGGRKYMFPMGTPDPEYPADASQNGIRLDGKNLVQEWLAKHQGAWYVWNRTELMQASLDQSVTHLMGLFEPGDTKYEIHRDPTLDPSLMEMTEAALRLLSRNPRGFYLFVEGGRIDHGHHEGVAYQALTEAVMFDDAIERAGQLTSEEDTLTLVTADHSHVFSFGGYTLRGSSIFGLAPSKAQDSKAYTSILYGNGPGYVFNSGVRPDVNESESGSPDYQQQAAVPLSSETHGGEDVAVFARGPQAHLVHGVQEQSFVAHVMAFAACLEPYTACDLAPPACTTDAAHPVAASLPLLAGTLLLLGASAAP
row,SMILES,inhibition
1,COc1ccc2nc3cc(Cl)ccc3c(Nc3cc(CN4CCCC4)c(O)c(CN4CCCC4)c3)c2n1,-60.1% (inactive)
2,O=C(/C=C/c1ccccc1O)c1ccco1,-104% (inactive)
3,Cc1ccsc1C(=O)NNC(=S)NC1CCCCC1,49.4% (active)
4,Cc1ccc(O)c(N/C=C/C(=O)c2ccc(F)cc2)c1,-120% (inactive)
5,Cc1ccc(O)c(-c2cc(C(=O)NCc3ccc4c(c3)OCO4)[nH]n2)c1,19.7% (active)
6,CCn1nc(C)c(CN2CCC(C(=O)Nc3cccc(-c4cccc(F)c4)c3)CC2)c1C,50.7% (active)
7,COc1cccc(-c2nc(CS(=O)(=O)CC(=O)Nc3cc(OC)ccc3OC)c(C)o2)c1,31.5% (active)
8,Cc1ccc(O)c(/C=N/NC(=O)c2[nH]ncc2Br)c1,23.2% (active)
9,CC1C(=O)NN=C1C(=O)N/N=C\c1ccc(O)cc1O (centres undefined),-78.7% (inactive)
10,O=c1c(O[C@@H]2O[C@H](CO)[C@@H](O)[C@H](O)[C@H]2O)c(-c2ccc(O)c(O)c2)oc2cc(O)cc(O)c12,48% (active)
11,CSCCC(NS(=O)(=O)c1ccc(C)cc1)C(=O)NNC(=O)c1csc(N2CCOCC2)n1 (centres undefined),48.3% (active)
12,COc1ccc(NC(=O)CCN2CCN(S(=O)(=O)c3cc(Cl)ccc3OC)CC2)cc1,35.6% (active)
13,Cc1cc(=O)[nH]c(-n2[nH]c3c(c2=O)CCCC3)n1,55.9% (active)
14,C/C(=N/NC(=O)c1ccc(Cn2cccn2)o1)c1cccc(NC(=O)c2ccncc2)c1,-101% (inactive)
15,Cc1nc2c3ccccc3nc(NNC(=O)CCC(=O)NCCN3CCN(c4ccccc4)CC3)n2n1,-97.4% (inactive)
16,Cc1ccccc1CNC(=O)c1ccccc1N,37.2% (active)
17,CCN(CC)c1ccc(/C=N/NC(=O)c2nnn(-c3nonc3N)c2C(C)C)c(O)c1,32.4% (active)

row,SMILES,inhibition
1,O=C(CCNS(=O)(=O)c1ccccc1C(F)(F)F)NNC(=O)c1csc(N2CCOCC2)n1,0.0741% (inactive)
2,COc1ccc(C2=NN(C3=NN=C(N)Cc4ncnn43)C(O)(C(F)(F)F)C2)cc1 (centres undefined),42% (active)
3,CSCCC(NS(=O)(=O)c1ccccc1F)C(=O)NNC(=O)c1csc(N2CCOCC2)n1 (centres undefined),72.3% (active)
4,Cn1nnnc1N=N/C(=N/Nc1ccccc1)c1ccccc1,54.9% (active)
5,Cc1cccc(OCC(=O)NNC(=O)c2ccc3nc[nH]c3c2)c1,-117% (inactive)
6,Cc1ccc(S(=O)(=O)N(CC(=O)Nc2ccc(C)cc2C)C(=O)N2CCN(C)CC2)cc1,-55.4% (inactive)
7,CC(=O)Nc1cccc(-c2csc(Nc3ccccn3)n2)c1,-94.1% (inactive)
8,Cc1ccc(NC(=O)c2ccncc2)cc1[N+](=O)[O-],53.7% (active)
9,COc1cc(/C=N\NS(=O)(=O)c2ccccc2)cc(OC)c1OC,30.7% (active)
10,COC(=O)CN1C(=O)C(O)(CC(=O)c2ccc(C)cc2)c2ccccc21 (centres undefined),45.9% (active)
11,CCCCCCCn1c(=N)n(CC(=O)c2ccco2)c2ccccc21,-49.6% (inactive)
12,O=c1c2ccccc2nc(N/N=C/c2c(O)ccc3ccccc23)n1O,-53.7% (inactive)
13,O=c1c2c(-c3cccs3)csc2ncn1-c1ccc(Br)cc1,-112% (inactive)
14,O=C(COc1ccc(Br)cc1)NCCCn1ccnc1,50.5% (active)
15,COc1ccc(CC2CC(=O)N(c3ccc(C)cc3)C2=O)cc1 (centres undefined),23.2% (active)
16,O=C(CN1CCN(C(=O)N2CCCCC2)CC1)Nc1ccc(F)cc1,-97.3% (inactive)
17,O=C(NNC(=S)NC1CCCCC1)c1ccccc1Br,-42.5% (inactive)
